SMILES strings stand for the structures. Records with an inconclusive call do not appear. A number with no mark means an inactive call. Calls follow the shape of the dose curve; as a rule, active = well fitted inhibition curve with a large enough effect; inconclusive = small, poorly fitted or top-dose-only effect; inactive = flat fitted curve, though single readings scatter. Where a SMILES comes first, the peptide text is derived from it. Bridges are numbered along the chain shown (N, C = ends). [ ]: non-standard residue; d: D form. The star is where a group is joined. Dab(CH2SO3H) = N[C@@H](CCNCS(=O)(=O)O)C(=O)O; X3 = CC[C@@H](C)CCCCC(=O)*; Dab = NCC[C@H](N)C(=O)O

The text below walks through data of PubChem BioAssay (NCATS).
% is scaled to controls: 0 for no effect and ±100 for the full control effect.

The nature of this assay: Drug repurposing screens with cells derived from glioblastoma tumor samples (AID 1345199). Also: nearly all actives have a fitted effect of over 40% in size. To be noted: GBM patient neurospheres viability, ATP luminescence, 48 h; at 45.9 µM (top of the series); tumour line B. The method in brief:
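Primary testing used CD133+ neurospheres from four GBM patients, seven concentrations, 48 h exposure and ATP-based viability; confirmation added three slower-growing patient lines.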
With `CC1(C)C(C=C(Cl)Cl)C1C(=O)OCc1cccc(Oc2ccccc2)c1` (stereo not drawn), the activity, negative = cell killing was -14.8%.

In the case of `CO[C@H]1C=CO[C@@]2(C)Oc3c(C)c(O)c4c(O)c(c5c(c4c3C2=O)=NC2(CCN(CC(C)C)CC2)N=5)NC(=O)/C(C)=C\C=C/[C@H](C)[C@H](O)[C@@H](C)[C@@H](O)[C@@H](C)[C@H](OC(C)=O)[C@@H]1C`, the activity, negative = cell killing is -14.2%.

Regarding `CC(=O)Oc1c(C)cc(OCC(O)CNC(C)C)c(C)c1C` (stereo not drawn), the activity, negative = cell killing was -11.9%.

With `CCCCCCCC/C=C\CCCCCCCC(=O)O`, the activity, negative = cell killing is 3.38%.

As to `CO/N=C(\C(=O)N[C@@H]1C(=O)N2C(C(=O)O)=C(CSc3cnns3)CS[C@H]12)c1csc(N)n1`, the activity, negative = cell killing is -0.235%.

`CC[C@@H](C)CCCCC(=O)N[C@@H](CCNCS(=O)(=O)O)C(=O)N[C@H](C(=O)N[C@@H](CCNCS(=O)(=O)O)C(=O)N[C@H]1CCNC(=O)[C@H]([C@@H](C)O)NC(=O)[C@H](CCNCS(=O)(=O)O)NC(=O)[C@H](CCNCS(=O)(=O)O)NC(=O)[C@H](CC(C)C)NC(=O)[C@@H](CC(C)C)NC(=O)[C@H](CCNCS(=O)(=O)O)NC1=O)[C@@H](C)O` (X3-[Dab(CH2SO3H)]T[Dab(CH2SO3H)][Dab][Dab(CH2SO3H)][dL]L[Dab(CH2SO3H)][Dab(CH2SO3H)]T; lactam 4-C): the activity, negative = cell killing was -7.01%.

`CO[C@H]1C=CO[C@@]2(C)Oc3c(C)c(O)c4c(O)c(c5c(nc6cc(C)ccn65)c4c3C2=O)NC(=O)/C(C)=C\C=C[C@H](C)[C@H](O)[C@@H](C)[C@@H](O)[C@@H](C)[C@H](OC(C)=O)[C@@H]1C`: the activity, negative = cell killing is -10.2%.

For the molecule `COC(=O)C1=C(C#N)NC(C)=C(C(=O)OC(C)C)C1c1cccc([N+](=O)[O-])c1` (stereo not drawn), the activity, negative = cell killing was -5.18%.
